The values that follow come from PubChem BioAssay (EPA / NIEHS).

Each structure is given as a SMILES string. The source made the active and inactive calls. How the source made its calls: active means hit-call score of the fitted dose curve at least 0.9, where 1 is the maximum; inactive means score below 0.9.

In general, AC50 refers to the midpoint of the concentration-response curve, whichever way the signal moves.

The target in this assay is Heat shock factor protein 1 (Homo sapiens) (UniProt Q00613). The assay can be described thus: ATG_HSE_CIS: Attagene CIS-FACTORIAL HepG2 Assay for human Heat Shock Transcription Factor 1 (HSE) (AID 2282953). The conditions noted are these: HepG2 HSE cis-reporter, Attagene RNA transcription; actives raise or lower the signal. Here is the method: ATG_CIS is a cell-based, multiplexed-readout assay that uses HepG2, a human liver cell line, with measurements taken at 24 hours after chemical dosing in a 24-well plate.ATG_HSE_CIS is one of 52 assay component(s) measured or calculated from the ATG_CIS assay. It is designed to make measurements of mRNA induction, a form of inducible reporter, as detected with fluorescence intensity signals by Reverse transcription polymerase chain reaction (RT-PCR) and Capillary electrophoresis technology.Data from the assay component ATG_HSE_CIS was analyzed into 1 assay endpoint. This assay endpoint, ATG_HSE_CIS, was analyzed with bidirectional fitting relative to DMSO as the negative control and baseline of activity. Using a type of inducible reporter, measures of mRNA for gain or loss-of-signal activity can be used to understand the reporter gene at the transcription factor-level as they relate to the gene HSF1. Furthermore, this assay endpoint can be referred to as a primary readout, because this assay has produced multiple assay endpoints where this one serves a reporter gene function. To generalize the intended target to other relatable targets, this assay endpoint is annotated to the dna binding intended target family, where the subfamily is heat shock protein.
Heat shock factor protein 1 (Homo sapiens), sequence (Q00613 whole entry, looked up): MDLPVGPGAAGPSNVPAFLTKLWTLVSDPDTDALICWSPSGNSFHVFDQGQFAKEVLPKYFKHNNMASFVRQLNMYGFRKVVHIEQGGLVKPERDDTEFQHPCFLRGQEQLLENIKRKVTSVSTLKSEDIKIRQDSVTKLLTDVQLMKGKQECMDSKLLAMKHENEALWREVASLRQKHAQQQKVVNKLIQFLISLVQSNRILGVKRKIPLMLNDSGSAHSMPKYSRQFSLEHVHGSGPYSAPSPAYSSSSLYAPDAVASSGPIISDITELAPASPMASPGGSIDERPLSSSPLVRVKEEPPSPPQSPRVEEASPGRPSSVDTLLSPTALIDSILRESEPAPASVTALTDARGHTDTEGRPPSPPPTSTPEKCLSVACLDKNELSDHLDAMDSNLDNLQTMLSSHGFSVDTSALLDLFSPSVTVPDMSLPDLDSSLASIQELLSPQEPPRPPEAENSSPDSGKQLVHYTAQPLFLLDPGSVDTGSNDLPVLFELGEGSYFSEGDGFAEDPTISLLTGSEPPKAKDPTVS
Human liver HepG2 cells are transiently transfected with multiple reporter transcription units (MRTUs) in 6-well plates using FuGene 6 reagent (Roche; 3 ml FuGene/1 mg DNA). The MRTU constructs are regulated by a cis-regulating element (promoter). […] A major difference between the CIS and TRANS system is that in CIS activities of endogenous TFs are measured, whereas the TRANS assay evaluates changes in activities of exogenous, chimeric NR-Gal4 proteins. […] At the end of 24 hour incubation, total RNA was isolated using TriZol reagent (Invitrogen). The isolated RNA is then reverse-transcribed using oligo(dT) primer and Mo-MLV reverse transcriptase (Invitrogen) with DNAse I (Ambion) treatment for 30 min. The one-tenth of the produced cDNA was amplified by PCR using Taq DNA polymerase (Invitrogen) and two reporter sequence-specific primers. The PCR products were fluorescently labeled by primer extension with 6-arboxyfluorescein (6-FAM) 5'-labeled reporter sequence-specific primer (2 min at 95 C, 20 s at 68 C and 10 min at 72 C) and these products were digested with 5U of HpaI (New England Biolabs) for 2h at 37 C. The fragments were purified using Qiaquick PCR columns (Qiagen), analyzed on an ABI 3130xL genetic analyzer (Applied Biosystems) with peak positions identified by using a set of X-rhodamine (ROX)-labeled MapMarker1000 molecular weight standards (BioVentures). The raw capillary electrophoresis data was processed using Attagraph software (Attagene).
As to `COC(Cc1ccccc1)OC`, the outcome was inactive.

In the case of `CCCCCCCCCCCCC`, the result was inactive.

Take `Nc1ccnc(=O)[nH]1`: the compound was called inactive.

Turning to `CC(=O)OC/C=C(/C)CCC=C(C)C`, the call was inactive.

With `O=C(O)CC(C(=O)O)S(=O)(=O)O` (stereo not given), the outcome was inactive.

For `CCN(CC)c1cccc(C)c1`, the outcome was inactive.

For `C=CC(=O)OCCCCCCCCCC`, the outcome was inactive.

For `O=c1c(O)c(-c2ccc(O)cc2O)oc2cc(O)cc(O)c12`, the compound was classed as inactive.

For the compound `CCCCCCCCCCCCc1ccc(O)cc1`, the compound was called inactive.

Consider `CCCCCCO`, for which the call was inactive.

Take `CCCCCOC(=O)CCCCC`: the result was inactive.

Regarding `C=C[Si](OCCOC)(OCCOC)OCCOC`, the call was inactive.

Consider `C/C=C/C=C/CCCCCCCO`, for which the AC50 is 168 µM (active).

Consider `CC(C=O)c1ccccc1` (stereo not given), for which the compound was called inactive.

`C=CC(=O)NC(C)(C)C`: the compound was classed as inactive.

`CC(C)(C)C1CCC(=O)CC1`: the AC50 is 156 µM (active).

With `COC(=O)CC(C)CCC=C(C)C` (stereo not given), the call was inactive.

Turning to `O=C(O)CCCC(=O)O`, the outcome was inactive.

Consider `CCOC(=O)/C=C\C(=O)OCC`, for which the result was inactive.

Regarding `CCCCCCCO`, the compound was classed as inactive.

In the case of `CC(C)=NNC(N)=S`, the compound was called inactive.

For `CCOC(=O)C1=NN(c2ccc(Cl)cc2Cl)C(C)(C(=O)OCC)C1` (stereo not given), the half-maximal activity concentration (AC50) is 137 µM (active).

Regarding `CC(=O)OCc1ccccc1`, the outcome was inactive.

Consider `CC(C)OC(=O)c1ccccc1`, for which the result was inactive.

Regarding `C=C(C)[C@@H]1CC=C(C)CC1`, the compound was called inactive.

Turning to `CCC(C)c1ccccc1` (stereo not given), the outcome was inactive.

Turning to `Nc1nc(N)nc(-c2ccccc2)n1`, the result was inactive.

As for `COC(=O)C=Cc1ccccc1`, the result was inactive.

With `Cc1cc(C)n(CO)n1`, the call was inactive.

In the case of `C1CNCCN1`, the result was inactive.

For `CC(C)c1cc(C(C)C)cc(C(C)C)c1`, the compound was classed as inactive.

With `O=C(O[C@@H]1Cc2c(O)cc(O)cc2O[C@@H]1c1cc(O)c(O)c(O)c1)c1cc(O)c(O)c(O)c1`, the call was inactive.

For the compound `CCNc1nc(NC(C)(C)C)nc(OC)n1`, the outcome was inactive.

With `CCCCCCCCCCCCCc1ccccc1`, the outcome was inactive.

Take `N#Cc1ccc(C2CCCc3cncn32)cc1` (stereo not given): the result was inactive.

For `c1ccc2sc(SSN3CCOCC3)nc2c1`, the AC50 was 69.6 µM (active).

As for `C=CC(=O)OCCCCCCOC(=O)C=C`, the AC50 is 180 µM (active).

In the case of `CCCCCCC=O`, the compound was called inactive.

`CO[Si](CCCS)(OC)OC`: the compound was called inactive.

As for `Nc1ccc(O)c([N+](=O)[O-])c1`, the result was inactive.
